According to ChEMBL document CHEMBL1157539, “Thousands of chemical starting points for antimalarial lead identification” (Nature, 2010):

Each compound was assayed on Plasmodium falciparum (assay: GSK_TCMDC: Inhibition of Plasmodium falciparum 3D7 in whole red blood cells, using parasite LDH activity as an index of growth. Test compounds present at 2uM).
Type: functional
Compound `Cl.N=C(N)NN=Cc1c2ccccc2c(Cl)c2ccc(Cl)cc12` has an Inhibition of 98%. In the case of `Cc1cc(CNC(=O)c2ccc(-c3ccc(-c4nc5cc(C(F)(F)F)ccc5[nH]4)s3)cc2)on1`, the Inhibition is reported as 93%. For `CCOC(=O)CC[C@@H](NC(=O)c1ccc(NCc2ccc3ccc4nc(C)[nH]c(=O)c4c3c2)cc1F)C(=O)N[C@@H](Cc1c[nH]c2ccccc12)C(=O)OCC`, the Inhibition was 98%. For `Cc1cc(O)c(-c2ccc(Oc3ccc(F)cc3)cc2)c(C)n1`, the Inhibition was 85%. `COc1ccc(-c2nc(NC(=O)COc3ccc(C(C)=O)cc3)sc2C)cc1` was tested, and the Inhibition was 98%.

These compounds were tested on Plasmodium falciparum (assay: GSK_TCMDC: Inhibition of Plasmodium falciparum Dd2 in whole red blood cells, using parasite LDH activity as an index of growth. Test compounds present at 2uM).
Type: functional
`CC(CN(C)C)C(=O)Nc1cccc(-c2cccc(-c3nc4ccccc4[nH]3)c2)c1` (stereo not given) was tested, and the Inhibition was 25%. `COc1cc(O)c2c(=O)c(OC)c(-c3cccc(Cl)c3OC3O[C@H](CO)[C@@H](O)[C@H](O)[C@H]3O)oc2c1OC` (stereo not given in full) gave an Inhibition of 6%. Work on `CCCOc1cc(OCCC)cc(-c2cc(=O)c3ccccc3[nH]2)c1` yielded an Inhibition of 96%. `Cc1ccc(NC(=O)Nc2ccc(Cl)c(C(F)(F)F)c2)cc1-c1ccc(C(=O)NCCN2CCOCC2)cc1` gave an Inhibition of 31%. Work on `C[C@@H](CC1CCCCC1)OC(=O)N(C)[C@H]1CCN(C#N)C1` yielded an Inhibition of 62%. `COc1cc(-c2nc(-c3ccc(C(=O)c4ccc(F)cc4)cc3)c(-c3ccccc3)[nH]2)cc(OC)c1O` gave an Inhibition of 100%. `CC[C@]1(C)C[C@@H](NC(=O)NC(=O)c2ccc(OC)cc2)[C@]2(C)[C@H](C)CC[C@]3(CCC(=O)[C@H]32)[C@@H](C)[C@@H]1OC(=O)NC(=O)c1ccc(OC)cc1` gave an Inhibition of 98%. With `CC1(C)N=C(N)N=C(N)N1OCc1ccc2c(c1)OCO2` the Inhibition was 86%. Compound `CCc1cc(=O)[nH]c(-n2nc(C)cc2NC(=O)CC(c2ccccc2)c2ccccc2)n1` has an Inhibition of 75%. For `Cl.O=C(Nc1cccc2ccccc12)N1CCc2cc3nccc(N4CCN5CCC[C@H]5C4)c3cc21`, the Inhibition was 86%. `O=C(Nc1ccc2c(c1)CCC2)c1cccc(N2CCN(c3ccncc3)CC2)c1.O=C(O)C(F)(F)F` gave an Inhibition of 22%. For `Cc1cccc2nc(-c3cccc(-c4ccc(C(=O)NCc5ccccc5S(C)(=O)=O)cc4)c3)[nH]c12`, the Inhibition was 27%. `COc1cc2nc(Nc3ccc4c(c3)OCCO4)nc(N)c2cc1OC.Cl` was tested, and the Inhibition was 80%. For `O=C(O)C(F)(F)F.O=S(=O)(NCCN1CCCC1)c1ccc(-c2cccc(CNCCc3cccs3)c2)cc1`, the Inhibition was 30%. `O=C(Nc1ccc(F)c([N+](=O)[O-])c1)Nc1cc(C(F)(F)F)ccc1Cl` gave an Inhibition of 86%. `CCc1cc(C(=O)c2cccc(C)c2)c(NC(=O)CN2CCN(C(=O)c3ccco3)CC2)s1` was tested, and the Inhibition was 85%. `O=c1[nH]c2c(cc1CNC1CCCCC1)c(-c1ccc(F)cc1)nn2-c1ccccc1` showed an Inhibition of 88%. Compound `Cc1cc(OCCCN2CCC(NS(=O)(=O)c3ccc(Cl)c(Cl)c3)C2)c2ccccc2n1` (stereo not given) has an Inhibition of 37%. `CCCCN(CCCC)CCOc1cc2c(cc1OC)CCN2C(=O)/C=C/c1ccccc1Cl.Cl` was tested, and the Inhibition was 31%. With `c1cncc(Oc2ccc(Nc3ccnc4cc(-c5cccc(CN6CCCCC6)c5)ccc34)cc2)c1` the Inhibition was 100%. For `Cc1cc(N[C@@H](CC(C)C)C(=O)NCCOc2ccccc2)nc(Nc2ccccc2)n1.O=C(O)C(F)(F)F`, the Inhibition was 9%. In the case of `CC(C)C1c2ccc(O)cc2CC2C(=O)N(C3CCCCC3)C(=O)N21` (stereo not given), the Inhibition is reported as 88%. Work on `Cc1noc(C)c1-c1ccc2c(Nc3ccccc3C(C)(C)C)c(C(=O)NCc3ccc(OC(C)C)cc3)cnc2c1.Cl` yielded an Inhibition of 98%. For `Cc1ccccc1CNc1noc(-c2c(-c3ccccc3)noc2C)n1`, the Inhibition was 70%. With `COc1ccc(CNC2Cc3ccccc3C2)cc1-c1cccc(S(=O)(=O)NCCN2CCCC2)c1.O=C(O)C(F)(F)F` the Inhibition was 61%. For `O=C(C=Cc1ccc(Cl)c(Cl)c1)NCCCCCN1CCCC(CCCNS(=O)(=O)c2cccc3cccnc23)C1` (stereo not given), the Inhibition was 16%. For `COc1ccc(-c2ccc(NC(=O)c3cccc(C#N)c3)cc2)cc1CN1CCNCC1.O=C(O)C(F)(F)F`, the Inhibition was 47%. Compound `Cc1cc(C)c(NC(=O)NC2CCN(CCCCCNC(=O)/C=C/c3ccc(Cl)c(Cl)c3)CC2)c(C)c1` has an Inhibition of 17%. `O=C(NC1CCN(Cc2ccccc2)CC1)c1cc(C(=O)NC2CCN(Cc3ccccc3)CC2)cc(C(=O)NC2CCN(Cc3ccccc3)CC2)c1` was tested, and the Inhibition was 100%. Work on `CC(C)CC(=O)N1CCNC[C@@H]1C(=O)NCCSCc1c(F)cccc1Cl.O=C(O)C(F)(F)F` yielded an Inhibition of 3%.
